Screening results from PubChem.
This is a sample that favours compounds with a hit; in the whole collection about 19% have one here.
BCR signal inh = inhibitors of chronic active B-cell receptor signaling | ABC-DLBCL IkBa-CBG/CBR reporter, luminescence ratio, 4 h | Potency, µM (series often up to 46.1 µM), inactives show at the top dose activity change, negative = inhibition, usual class: inhibitors | 0.05% of 340,000 active | AID 493014; active = well fitted inhibition curve with a large enough effect in the signal ratio, with a control signal flat, not every such curve was filed as active; inconclusive = small, poorly fitted or top-dose-only effect, or effect the other way, or a change in a side signal; the % refers to the signal ratio;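 note: potency is the fitted concentration of half-maximal effect; plate controls were basal doxycycline-induced cells for no effect and cells given 10 µM MG132 for full effect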
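Cell line TMD8 (human ABC DLBCL), stably expressing tet-inducible CBG68-IkBa fusion and CBR; IMDM/0.5% FBS; cpd up to 46 uM; dox induction, 4 h, 37C/5% CO2; dual luminescence; green/red ratio; MG132 control.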
DT40 TDP1 CPT = DT40-hTDP1 cell growth loss with CPT; chicken DT40 Tdp1-/-;hTDP1 cells + 20 nM CPT, ATP luminescence, 48 h; Potency, µM (series often up to 46.2 µM), for the others: at the top dose activity change, negative = growth inhibition, actives largely listed as inhibitors; 12% of 420,000 active; AID 686979; note: potency is the fitted concentration of half-maximal effect; % is set by controls: 0 for no effect and ±100 for the full control effect; nearly all actives have a fitted effect of over 55% in size
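Chicken DT40 Tdp1-/- cells stably complemented with human TDP1 were seeded at 400 cells/well in medium containing 20 nM camptothecin, exposed to pin-transferred compounds, and grown at 37 °C for at least 48 hr. Viability was read as ATP luminescence.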
TDP1 cell noCPT = qHTS for Inhibitors of human tyrosyl-DNA phosphodiesterase 1 (TDP1): qHTS in cells in absence of CPT | DT40 Tdp1-/- hTDP1 cells, no CPT, ATP luminescence, 48 h | Potency, µM (doses to about 46.2 µM), for the others: at the highest dose activity change, negative = growth inhibition, usual class: inhibitors | 15% of 420,000 active; note: potency is the fitted concentration of half-maximal effect; % is set by controls: 0 for no effect and ±100 for the full control effect; nearly all actives have a fitted effect of over 55% in size
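Readout: luminescence from CellTiter-Glo after 30 min in the dark at RT. Cells: DT40 Tdp1-/- with stable hTDP1, 400/well. Exposure: compounds alone, ≥48 hr, 37 °C.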
IL1B secr inh = blocks inflammasome-driven IL-1 beta release. activity change, % at 57.5 µM. AID 743279. THP-1 LPS/ATP IL-1B secretion, AlphaLISA, 16 h; hits give low values. 4.7% of 360,000 active; in the data active = activity change below about -50%; inconclusive = mostly about -30% to -49%; note: % is set by controls: 0 for no effect and ±100 for the full control effect
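Secreted IL-1B measured by AlphaLISA bead assay after 16 h compound exposure of THP-1 cells; compounds (final up to 57.5 uM) added 1 h before LPS (250 ng/mL) and ATP (1.25 mM) stimulation; lower signal means less secretion.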
MCF10A rerep = DNA re-replication induction in MCF 10a cells; 2.9% of 350,000 active; MCF 10A DNA re-replication, Hoechst nuclear intensity, 48 h; Potency, µM (doses to about 46.1 µM), for the others: top-dose activity, positive = re-replication, most hits filed as activators; note: potency is the fitted concentration of half-maximal effect; % of control where 0% means no effect; nearly all actives have a fitted effect of over 50% in size
SW480 rerep = inducers of DNA re-replication in SW480 colon cancer cells; Potency, µM (highest dose often 46.1 µM), inactives show top-dose re-replication activation, hits mostly activators; 1.8% of 340,000 active; AID 624297; SW480 DNA re-replication, Hoechst DNA content imaging, 48 h; note: potency is the fitted concentration of half-maximal effect; % of control where 0% means no effect; nearly all actives have a fitted effect of over 55% in size
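Readout is total intensity of Hoechst-stained nuclei, excited at 405 nm and collected at 500-530 nm. Compound treatment lasted 48 hr at 37 C in 5% CO2 before staining.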
Active calls of the source: *; [ ] = remark or other dose. Unless noted, calls come from the whole dose curve; as a rule, active = well fitted curve in the direction sought with a large enough effect; inconclusive = small, poorly fitted or top-dose-only effect, or another doubt; inactive = no such curve, though single readings can be large; an effect the other way counts as inactive or inconclusive.

What do the screens show for `COc1ccccc1-c1c(C)nn2c(N3CCC(C)CC3)cc(C)nc12`?
BCR signal inh: 0%; DT40 TDP1 CPT: 0%; TDP1 cell noCPT: inconclusive; IL1B secr inh: -51*; MCF10A rerep: inconclusive; SW480 rerep: inconclusive

How did Cc1cc(C(=O)CSc2nc(N)cc(=O)[nH]2)ccc1F do in these assays?
BCR signal inh: 2%; DT40 TDP1 CPT: -17%; TDP1 cell noCPT: -1%; IL1B secr inh: -4; MCF10A rerep: 13µM*; SW480 rerep: 7%

How did Cc1ccc(N=Cc2cc3c(cc2O)OC(N)=C(C#N)C3c2ccccc2)cc1 (centres undefined) do in these assays?
BCR signal inh: inconclusive; DT40 TDP1 CPT: inconclusive; TDP1 cell noCPT: 16µM*; IL1B secr inh: inconclusive; MCF10A rerep: 18µM*; SW480 rerep: inconclusive

What do the screens show for `CC1(C(=O)NCC2CCCCC2)CCN1C(=O)Cc1ccc(-c2ccccc2)cc1` (centres undefined)?
DT40 TDP1 CPT: inconclusive; TDP1 cell noCPT: 23µM*; IL1B secr inh: -18

How did Cc1ccc(NC(=S)c2nc3ccccc3s2)cc1 do in these assays?
BCR signal inh: inconclusive; DT40 TDP1 CPT: inconclusive; TDP1 cell noCPT: inconclusive; IL1B secr inh: 0; MCF10A rerep: -2%; SW480 rerep: 1%

What do the screens show for `CCN(CC)CCn1c(=N)n(CC(O)c2ccc(OC)c(OC)c2)c2ccccc21` (centres undefined)?
BCR signal inh: 2%; DT40 TDP1 CPT: -22%; TDP1 cell noCPT: 2%; IL1B secr inh: -13; MCF10A rerep: inconclusive; SW480 rerep: -23%

Results for CC(CNC(=O)C1CCN(C(=O)N2CCOc3ccc(Cl)cc32)CC1)c1ccccc1 (centres undefined) ?
DT40 TDP1 CPT: inconclusive; TDP1 cell noCPT: 16µM*

What do the screens show for `CN1CCN(c2ccc(S(=O)(=O)N3CCCCC3)cc2NC(=O)/C=C/c2ccc(OC(F)F)cc2)CC1`?
BCR signal inh: -11%; DT40 TDP1 CPT: inconclusive; TDP1 cell noCPT: -86%; IL1B secr inh: -80*; MCF10A rerep: inconclusive; SW480 rerep: inconclusive

What do the screens show for `CCC1CCc2sc(C(=O)O)cc2C1` (centres undefined)?
BCR signal inh: 2%; DT40 TDP1 CPT: 1%; TDP1 cell noCPT: 1%; IL1B secr inh: 23; MCF10A rerep: 0%; SW480 rerep: 0%

How did COC(=O)c1cccc(C(=O)N2CCc3c(cnc(C)c3CNC(=O)c3ccsc3)C2)c1 do in these assays?
DT40 TDP1 CPT: -14%[9.04 µM]; TDP1 cell noCPT: 1%

What do the screens show for `COc1ccc(OC)c(NC(=O)Nc2ccc(O)c3ccccc23)c1`?
DT40 TDP1 CPT: 2.6µM*; TDP1 cell noCPT: 4.6µM*; IL1B secr inh: 20; MCF10A rerep: inconclusive; SW480 rerep: inconclusive

Results for CC1CC(C)CN(S(=O)(=O)c2ccc3c(c2)CC(C)N3C(=O)C2CC2)C1 (centres undefined) ?
BCR signal inh: 10%; DT40 TDP1 CPT: 18µM*; TDP1 cell noCPT: 15µM*; IL1B secr inh: -5; MCF10A rerep: inconclusive; SW480 rerep: -21%

How did CN(C)S(=O)(=O)c1ccc(C(=O)Nc2ccc(F)cc2F)cc1 do in these assays?
BCR signal inh: inconclusive; DT40 TDP1 CPT: 12%; TDP1 cell noCPT: -17%; IL1B secr inh: -18; MCF10A rerep: 0%; SW480 rerep: -3%

How did Cc1nn(CC(=O)Nc2ccc(Cl)cc2)c(=O)c2cc(-c3ccccc3)nn12 do in these assays?
BCR signal inh: -1%; DT40 TDP1 CPT: inconclusive; TDP1 cell noCPT: inconclusive; IL1B secr inh: 32; MCF10A rerep: 21µM*; SW480 rerep: 15µM*

How did O=C(O)C1C2CC(C(Br)C2Br)C1C(=O)O (centres undefined) do in these assays?
DT40 TDP1 CPT: 8%; TDP1 cell noCPT: 4%; IL1B secr inh: 9; MCF10A rerep: -3%; SW480 rerep: 4%

What do the screens show for `CCCNC(=S)N1CCC(C(=O)c2ccc(F)cc2)CC1`?
BCR signal inh: inconclusive; DT40 TDP1 CPT: 15µM*; TDP1 cell noCPT: 16µM*; IL1B secr inh: -9; MCF10A rerep: 14%; SW480 rerep: -53%[1.84 µM]

How did COc1ccccc1C(=O)NC1CCCCCCC1 do in these assays?
BCR signal inh: inconclusive; DT40 TDP1 CPT: -16%; TDP1 cell noCPT: inconclusive; IL1B secr inh: inconclusive; MCF10A rerep: 6%; SW480 rerep: -1%

How did Cc1cc(N(C)Cc2ccccc2)nc(-c2ccccc2)n1 do in these assays?
BCR signal inh: 13%; DT40 TDP1 CPT: inconclusive; TDP1 cell noCPT: 26µM*; IL1B secr inh: 23; MCF10A rerep: inconclusive; SW480 rerep: inconclusive

What do the screens show for `CC(=O)c1ccc(S(=O)(=O)NCC(=O)Nc2nc3ccccc3[nH]2)cc1`?
BCR signal inh: inconclusive; DT40 TDP1 CPT: -11%; TDP1 cell noCPT: -19%; IL1B secr inh: 0; MCF10A rerep: -3%; SW480 rerep: 2%

Results for Cc1nn(C)c(C(=O)Sc2cccc(Cl)c2)c1[N+](=O)[O-] ?
BCR signal inh: 0%; DT40 TDP1 CPT: 4.6µM*; TDP1 cell noCPT: 2.9µM*; IL1B secr inh: -11; MCF10A rerep: 18µM*; SW480 rerep: inconclusive

How did Cc1cc(C)n(-c2nc3cc(Cl)c(Cl)cc3nc2Nc2c(C)cccc2C)n1 do in these assays?
DT40 TDP1 CPT: 9%; TDP1 cell noCPT: 1%

Results for CCCN1CCN(CCCNC(=O)Cn2nc(C)n3c(cc4cc(F)ccc43)c2=O)CC1 ?
BCR signal inh: 5%; DT40 TDP1 CPT: -7%; TDP1 cell noCPT: -2%; IL1B secr inh: 14; MCF10A rerep: -6%; SW480 rerep: -24%

Results for NNC(=O)CN1C(=O)Nc2ccc(Cl)cc2C1c1ccccc1 (centres undefined) ?
BCR signal inh: -7%; DT40 TDP1 CPT: -5%; TDP1 cell noCPT: 3%; IL1B secr inh: -7; MCF10A rerep: -6%; SW480 rerep: -2%

What do the screens show for `CCCCOC(=O)c1ccc(NC(=O)c2ccccc2OC)cc1`?
BCR signal inh: inconclusive; DT40 TDP1 CPT: 21µM*; TDP1 cell noCPT: inconclusive; IL1B secr inh: 0; MCF10A rerep: inconclusive; SW480 rerep: inconclusive

Results for COc1ccc(NC(=O)Nc2cnccn2)c(OC)c1 ?
BCR signal inh: 1%; DT40 TDP1 CPT: 5%; TDP1 cell noCPT: 3%; IL1B secr inh: -23; MCF10A rerep: -17%; SW480 rerep: -6%

What do the screens show for `Cc1c(Cc2ccc3c(c2)OCO3)sc(NC(=O)C2CC2)c1C(N)=O`?
BCR signal inh: -7%; DT40 TDP1 CPT: 10µM*; TDP1 cell noCPT: 10µM*; IL1B secr inh: -19; MCF10A rerep: 6%; SW480 rerep: -1%
